Screens (PubChem BioAssay)
ALOX12 inh – ALOX12 (human) lipoxygenase inhibition; purified 12hLO, xylenol orange hydroperoxide absorbance; 580,000 tested, 1.1% active; Potency, µM (series often up to 108 µM), for the others: at the top dose activity change, negative = inhibition, hits mostly inhibitors; AID 1671190; further: on the % scale 0 is the no-effect control and ±100 the full control effect
Target sequence (P18054 whole entry, looked up): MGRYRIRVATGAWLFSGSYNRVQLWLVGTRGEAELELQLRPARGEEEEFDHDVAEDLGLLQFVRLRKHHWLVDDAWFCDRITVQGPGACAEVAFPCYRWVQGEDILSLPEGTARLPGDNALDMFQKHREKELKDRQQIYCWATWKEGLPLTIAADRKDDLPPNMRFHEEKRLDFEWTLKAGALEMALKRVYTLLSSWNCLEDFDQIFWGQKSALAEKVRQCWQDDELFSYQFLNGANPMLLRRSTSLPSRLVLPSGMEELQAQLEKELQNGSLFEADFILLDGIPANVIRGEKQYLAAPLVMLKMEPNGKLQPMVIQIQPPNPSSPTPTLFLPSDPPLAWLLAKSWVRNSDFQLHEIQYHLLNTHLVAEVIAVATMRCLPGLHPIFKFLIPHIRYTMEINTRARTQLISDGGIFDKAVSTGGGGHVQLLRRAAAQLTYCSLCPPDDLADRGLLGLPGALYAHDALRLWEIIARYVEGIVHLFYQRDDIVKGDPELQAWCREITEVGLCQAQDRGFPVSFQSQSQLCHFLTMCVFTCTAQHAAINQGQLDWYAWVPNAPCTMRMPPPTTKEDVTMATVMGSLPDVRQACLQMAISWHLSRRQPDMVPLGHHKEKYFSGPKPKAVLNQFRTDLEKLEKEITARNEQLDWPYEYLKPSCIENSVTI
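Purified human 12hLO (150 nM final) in 25 mM Hepes, 0.01% Triton X-100, pH 7.0 was preincubated 15 min at room temperature with compound. Then 40 uM arachidonic acid was added, 30 min. Hydroperoxide was read by Fe-XO absorbance ratio 573/405 nm.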
FUS yeast rescue – rescues growth of FUS-expressing yeast | S. cerevisiae FUS-expressing, growth rescue, OD600, 24 h | Potency, µM (highest dose often 76.6 µM), most hits filed as activators | 390,000 tested, 0.24% active | AID 1347120;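 further: plate controls were DMSO vehicle for no effect and reference control for full effect; nearly all actives have a fitted effect of over 55% in size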
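Toxicity suppression screen in FUS-yeast. Cells induced with 2% galactose, starting OD 0.005, treated 24hr at 30C with compounds at multiple final concentrations; growth by OD600.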
Mito fusion yeast – blocks mitochondrial division or promotes mitochondrial fusion; S. cerevisiae fusion-defective mutant growth rescue, CellTiterGlo 48 h; Potency, µM (titrated, usually from 46.1 µM), without a hit: at the highest dose growth rescue (activation), most hits filed as activators; 320,000 tested, 0.23% active; further: % of control where 0% means no effect; nearly all actives have a fitted effect of over 45% in size
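Compounds are tested for their ability to restore growth of mitochondrial fusion-defective yeast strains at non-permissive 37C in YPEG medium over 48 hours. Viability is quantified by luciferase luminescence.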
gsp ag – gsp mutant agonism; gsp mutant cells, cAMP HTRF, 30 min; Potency, µM (doses to about 76.9 µM), inactives show at the top dose activation (cAMP increase), most hits filed as activators; 340,000 tested, 0.13% active; active means well fitted activation curve with a large enough effect; inconclusive means small, poorly fitted or top-dose-only effect, or another doubt; inactive means no such curve, though single readings can be large or run the other way; cell line not stated here;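 further: phosphodiesterase inhibitor Ro 20-1724 added with compounds to block cAMP breakdown; nearly all actives have a fitted effect of over 60% in size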
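Cells in DMEM/10% FBS with G418 were pretreated with compounds in DMSO plus […] (300 uM stock) for 30 min at 37C. cAMP was measured by HTRF (cAMP-d2 plus anti-cAMP antibody-K) after 30 min at room temperature.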
gsp antag – antagonists of gsp mutant (McCune-Albright syndrome) | gsp-mutant cells, cAMP HTRF, 30 min | Potency, µM (doses to about 76.9 µM), without a hit: top-dose activity change, negative = inhibition, usual class: inhibitors | 340,000 tested, 0.4% active | AID 624288; calls by dose curve; cell line not stated here;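 further: intracellular cAMP measured with PDE inhibitor Ro 20-1724 present during compound exposure; on the % scale 0 is the no-effect control and ±100 the full control effect; nearly all actives have a fitted effect of over 65% in size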
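HTRF cAMP measurement after 30 min RT detection following 30 min, 37C compound treatment alongside […] (added as 300 uM solution) in G418-selected cells seeded at 2000/well and grown 16–24 h.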
Starred values were filed as active, the others as inactive; i = inactive; ? = inconclusive; / = not tested or not shown; [ ] = remark or other dose. The list is not random: actives were taken first. Their share in the collection is about 1.6%. Unless noted, the call rests on the fitted dose curve; in most records, active means well fitted curve in the direction sought with a large enough effect; inconclusive means small, poorly fitted or top-dose-only effect, or another doubt; inactive means no such curve, though single readings can be large; an effect the other way counts as inactive or inconclusive. Potency means the concentration at half of the fitted maximal effect.

SMILES	ALOX12 inh	FUS yeast rescue	Mito fusion yeast	gsp ag	gsp antag
NC(N)=NCc1ccc(CN2CCCC2)cc1	44.7µM*	/	/	/	/
Cc1nc(N=Nc2cc([N+](=O)[O-])ccc2Cl)c(COP(=O)(O)O)c(C=O)c1O	11.2µM*	/	/	/	/
Cc1cc(C(=O)N2CCCC(C(=O)c3ccc(Oc4ccccc4)cc3)C2)n[nH]1 (configuration not stated)	49.5%	i	-17.8%	-10.2%	35.5µM*
COc1cc(/C=C/C(=O)O)c(Br)cc1OCCc1ccccc1	-31.0%	/	/	/	/
Cc1nnc(N2C(=O)C(O)=C(C(=O)c3ccco3)C2c2ccc(C(C)(C)C)cc2)s1 (configuration not stated)	7.94µM*	i	-0.4%	?	-5.1%
CC(=O)c1c(C)[nH]c(C(=O)OCc2cccc(C)c2)c1C	-4.2%	i	35.5µM*	-15.0%	-23.3%
O=C(Nc1nccs1)c1cc(-c2ccccc2)nc2ccccc12	-18.0%	i	?	12.0%[15.4 µM]	-20.1%
CC(C)c1ccc(NC(=O)CSC2=Nc3ccccc3C3=NC(CC(=O)NC4CCCCC4)C(=O)N23)cc1 (configuration not stated)	-28.0%	31.6µM*	/	/	/
O=C1NCc2ccccc2CC12CCCCN2Cc1cc2ccccc2o1 (configuration not stated)	10.5%[6.33 µM]	/	/	/	/
COC(=O)C1CN(Cc2ccccc2)CCS(=O)(=O)N1Cc1cn(Cc2ccc(F)cc2)nn1 (configuration not stated)	/	i	/	/	/
O=C(NCC(c1ccco1)N1CCc2ccccc2C1)c1ccc(Br)cc1 (configuration not stated)	11.2µM*	i	14.1%	14.4%[15.4 µM]	-5.4%
Cc1ncc(CO)c(/C=N/NC(=S)Nc2cccc(Cl)c2)c1O	/	i	4.5%	-38.0%	1.1%
CC(=O)NNC(=S)Nc1ccc(Br)cc1Cl	9.6%	/	/	/	/
O=CNc1cc(-c2cccc(O)c2)cn2c(-c3ccc(F)cc3)cnc12	44.7µM*	i	/	/	/
COCCn1c(SCC(=O)c2ccc3c(c2)OCCCO3)nnc1-c1ccc(Cl)cc1	5.5%	/	/	/	/
O=C(Nc1ccc(Cl)cc1)Nc1nc(-c2ccccc2)cs1	-1.5%	i	-20.6%	11.4%	9.9%
O=[N+]([O-])c1c(-c2cscn2)[nH]c2ccccc12	-4.5%	/	/	/	/
O=C(NC(=S)Nc1ccc(Cl)c(C(=O)O)c1)c1ccc(OCc2ccccc2)cc1	3.55µM*	i	1.2%	-6.4%	?
Cc1noc(C)c1Cc1ccc(C(=O)N2CCC(C)(c3noc(-c4cccnc4)n3)CC2)o1	-0.7%	/	/	/	/
O=C(Cn1sc2ccccc2c1=O)Nc1ccccc1	0.891µM*	i	/	?	/
CCCn1cc(-c2ccnc(NC3CCN(Cc4ccccn4)CC3)n2)c(C)n1	62.3%	/	/	/	/
Cn1nc(CC(=O)NCc2ccc(C(F)(F)F)cc2)c2ccccc2c1=O	0.0%	i	-3.8%	-17.0%	12.6µM*
CN(Cc1ccc(-c2ccc(Cl)cc2)o1)C(=O)CSc1nnc(C2CC2)n1Cc1ccco1	15.8µM*	/	/	/	/
COc1ccccc1N1CCN(CCN2C(=O)C3CCCCN3C2=O)CC1 (configuration not stated)	12.6µM*	i	-2.3%	5.3%[15.4 µM]	15.6%
C[C@@H]1CN([C@H](C)CO)C(=O)c2cc(NC(=O)Nc3ccc(C(F)(F)F)cc3)ccc2O[C@H]1CN(C)S(=O)(=O)c1ccc(Cl)cc1	?	i	/	/	-2.3%
SMILES	ALOX12 inh	FUS yeast rescue	Mito fusion yeast	gsp ag	gsp antag
Fc1ccccc1Nc1n[nH]c(=S)s1	25.1µM*	i	3.3%	1.5%[15.4 µM]	-5.9%
O=C(CC(=O)Nc1ccc(F)cc1)Nc1ccc(F)cc1	5.9%	i	2.3%	9.3%[15.4 µM]	9.1%
O=C(CNS(=O)(=O)c1ccc2ccccc2c1)OCC(=O)c1ccc(Br)s1	-2.4%	/	?	8.91µM*	14.4%
O=C(NC(=S)Nc1ccc(Oc2ccc(Cl)cc2)cc1)c1ccccc1	8.91µM*	i	-0.1%	23.3%	7.1%
COC(=O)[C@]12C[C@H](CC(=O)NCc3cccc(C(F)(F)F)c3)C(=O)N(Cc3ccc4c(c3)OCO4)C1=C[C@H](C(C)C)O[C@@H]2C1CC1	/	8.91µM*	/	/	/
NC(N)=N/N=C/CCC1CCCCC1	-4.5%	/	/	/	/
C=CC[C@@H](CC(=O)N[C@H](CO)Cc1ccccc1)C(=O)N[C@@H](COC(=O)[C@@H](CC=C)CC(=O)OC(C)(C)C)Cc1c[nH]c2ccccc12	?	17.8µM*	/	-2.6%	-3.1%
